This is part of a sample that, as a whole, favours compounds with a hit. Of some 83,000 tested, about 20% had one in any assay.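 Assay: single dose, 48 h. Readout: percent growth (0 = no net growth; negative = cell death). Active: <10.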 Values without a mark were called inactive. Active and inactive are the calls of the source.

Among the test systems are HCT-15 colon; HT29 colon; SNB-75 CNS; U251 CNS; PC-3 prostate; SK-MEL-5 melanoma; UACC-62 melanoma; LOX IMVI melanoma; SK-MEL-28 melanoma; SNB-19 CNS.
Holding throughout (assay): NCI-60 one-dose screen, 48 h (100 = growth as untreated, 0 = no growth, -100 = all killed)
Common to all, as to details: 10 µM unless noted

Take `CCCCCn1cnc2c(=S)nc[nH]c21`: the growth with HCT-15 colon was 107%; with HT29 colon, 114%; in the assay with SNB-75 CNS it was 90.2%; in the assay with U251 CNS, 110%; in the assay with PC-3 prostate, 98%; in the assay with SK-MEL-5 melanoma, 93.5%. Further, the growth is 109% in the assay on UACC-62 melanoma, 107% in the assay with LOX IMVI melanoma and 106% in the assay with SK-MEL-28 melanoma.
Consider `C=C1CC[C@@H]2[C@](C)(COC(C)=O)[C@H](OC(C)=O)CC[C@@]2(C)[C@@H]1CC(NCc1ccc(F)cc1)C1=CCOC1=O` (some centres not stated), for which the growth in the assay with HCT-15 colon was 37%; in the assay on HT29 colon it was 21.3%; in the assay on SNB-75 CNS, 58.1%; in the assay on U251 CNS it was 48%; in the assay with PC-3 prostate, 20.8%; with SK-MEL-5 melanoma it was 11.8%. Further, the growth with UACC-62 melanoma was 32.2%; in the assay with LOX IMVI melanoma, 9.33% (active); in the assay with SK-MEL-28 melanoma, 77.8%.
In the case of `COc1cc(-c2nc3ccccc3s2)ccc1NC(=O)COc1ccc(Cl)cc1`, the growth was 85.8% in the assay with HCT-15 colon; 34.9% in the assay on HT29 colon; 21.3% in the assay with SNB-75 CNS; 41.9% in the assay with U251 CNS; 49.8% in the assay with PC-3 prostate; 73.7% in the assay on SK-MEL-5 melanoma. For the same compound, the figures for the growth with UACC-62 melanoma, with LOX IMVI melanoma and with SK-MEL-28 melanoma were 36.1%, 64.7% and 58.6%, respectively.
On to `COc1ccc(-c2nc(Nc3cc(C)[nH]n3)c3ccccc3n2)cc1`, for which the growth is 42.4% in the assay on HCT-15 colon; 17.4% in the assay with HT29 colon; -33.5% (active) in the assay on SNB-75 CNS; 53.8% in the assay with SNB-19 CNS; 57.2% in the assay with PC-3 prostate; 69% in the assay on SK-MEL-5 melanoma. Also, the growth in the assay on UACC-62 melanoma was 52.9%; with SK-MEL-28 melanoma, 61.5%.
In the case of `CCCCCC(=O)N(CCCC)CCCC`, the growth in the assay with HCT-15 colon was 96.8%; in the assay with HT29 colon it was 111%; in the assay on SNB-75 CNS it was 86.5%; in the assay with SNB-19 CNS it was 92.9%; in the assay on PC-3 prostate, 99.8%; with SK-MEL-5 melanoma it was 98.6%. For the same compound, the results for the growth in the assay with UACC-62 melanoma and with SK-MEL-28 melanoma were 94.2% and 104%, respectively.
For the compound `CSc1ncnc2c1ncn2C1CCCO1` (configuration not stated), the growth with HCT-15 colon was 103%; with HT29 colon it was 99.7%; in the assay with SNB-75 CNS it was 83.2%; in the assay on U251 CNS it was 103%; in the assay with PC-3 prostate, 106%; with SK-MEL-5 melanoma it was 107%. The growth was 88.5% in the assay with UACC-62 melanoma, 102% with LOX IMVI melanoma and 141% with SK-MEL-28 melanoma.
Turning to `CC1=NNC(=O)C1C` (configuration not stated), the growth is 98.7% with HCT-15 colon; 109% in the assay on HT29 colon; 91.4% in the assay with SNB-75 CNS; 105% in the assay on U251 CNS; 108% in the assay on PC-3 prostate; 103% in the assay with SK-MEL-5 melanoma. Also, the growth in the assay on UACC-62 melanoma is 94.5%; with LOX IMVI melanoma, 99%; in the assay with SK-MEL-28 melanoma it was 106%.
Turning to `Nc1cc2nc3ccccc3sc-2cc1=O`, the growth with HCT-15 colon was 55.2%; in the assay with HT29 colon, 94.1%; in the assay with SNB-75 CNS, 109%; with SNB-19 CNS, 91.7%; with SK-MEL-5 melanoma it was 31.3%; in the assay with UACC-62 melanoma, 17.2%. The growth with LOX IMVI melanoma is 11%; with SK-MEL-28 melanoma, 46.5%.
Regarding `NC(CC(=O)O)C(=O)OCc1ccccc1` (configuration not stated), the growth in the assay on HCT-15 colon is 95.1%; in the assay with HT29 colon it was 115%; in the assay with SNB-75 CNS, 65.5%; in the assay with SNB-19 CNS it was 101%; with PC-3 prostate, 103%; in the assay on SK-MEL-5 melanoma, 97.8%. For the same compound, the growth is 94.5% with UACC-62 melanoma and 99.1% with SK-MEL-28 melanoma.
For `COc1ccc(CCN2CCCn3c2nc2ccccc2c3=O)cc1`, the growth is 22.2% in the assay on HCT-15 colon; 11.8% in the assay with HT29 colon; 17.5% in the assay with SNB-75 CNS; 29% in the assay on U251 CNS; 42% in the assay on PC-3 prostate; 15.5% with SK-MEL-5 melanoma. The results for the growth with UACC-62 melanoma, in the assay with LOX IMVI melanoma and in the assay with SK-MEL-28 melanoma were 26.5%, 15.1% and 49.6%, respectively.
On to `CN1CCN(Cc2ccc(NC(=O)c3[nH]ncc3Nc3ncnc4[nH]ccc34)cc2)CC1`, for which the growth in the assay on HCT-15 colon is 15.6%; in the assay with HT29 colon it was 1.32% (active); with SNB-75 CNS, -39.1% (active); with U251 CNS it was 7.23% (active); in the assay on PC-3 prostate, 5.02% (active); in the assay with SK-MEL-5 melanoma, -25.4% (active). Moreover, the growth is 6.54% (active) with UACC-62 melanoma, -67% (active) with LOX IMVI melanoma and 2.8% (active) in the assay with SK-MEL-28 melanoma.
For the compound `COc1ccc2nc(NC(=O)c3cccnc3Nc3cc(OC)c(OC)c(OC)c3)sc2c1`, the growth in the assay on HCT-15 colon was 56.3%; in the assay on HT29 colon, 11.9%; with SNB-75 CNS it was 14.1%; in the assay on SNB-19 CNS, 26.4%; with SK-MEL-5 melanoma, 15.5%; in the assay on UACC-62 melanoma, 57.2%. Also, the growth with SK-MEL-28 melanoma is 24.1%.
Consider `COc1nc2c(cc1S(=O)(=O)c1ccccc1)CCc1c-2cnn1-c1ccc(Cl)cc1`, for which the growth is 93.8% in the assay on HCT-15 colon; 89.3% in the assay on HT29 colon; 92.3% with SNB-75 CNS; 92.1% in the assay with U251 CNS; 88.2% in the assay on PC-3 prostate; 94.8% with SK-MEL-5 melanoma. For the same compound, the growth in the assay with UACC-62 melanoma is 88.7%; with LOX IMVI melanoma, 96.2%; with SK-MEL-28 melanoma, 88.8%.
Turning to `O=C(COc1cccc(/C=C2/Oc3ccccc3C2=O)c1)Nc1nccs1`, the growth is 81.7% in the assay on HCT-15 colon; 84.2% with HT29 colon; 84.8% in the assay with SNB-75 CNS; 89.4% with U251 CNS; 14.6% in the assay on PC-3 prostate; 78.8% in the assay on SK-MEL-5 melanoma. Besides, the results for the growth in the assay on UACC-62 melanoma, in the assay with LOX IMVI melanoma and with SK-MEL-28 melanoma were 82.9%, 65.4% and 124%, respectively.
Consider `COc1c(Cl)cc(Cl)cc1Cl`, for which the growth with HCT-15 colon is 116%; with HT29 colon it was 108%; in the assay with SNB-75 CNS it was 116%; in the assay with SNB-19 CNS, 103%; with SK-MEL-5 melanoma it was 109%; with UACC-62 melanoma, 100%. Further, the growth in the assay with LOX IMVI melanoma is 107%; in the assay on SK-MEL-28 melanoma it was 127%.
For the compound `NS(=O)(=O)c1ccc(Nc2nc3n[nH]c(Nc4ccccc4)c3c(=O)[nH]2)cc1`, the growth was 108% in the assay with HCT-15 colon; 101% in the assay with HT29 colon; 70.8% in the assay with SNB-75 CNS; 101% in the assay with U251 CNS; 92.1% in the assay on PC-3 prostate; 99% with SK-MEL-5 melanoma. In addition, the growth in the assay with UACC-62 melanoma was 105%; in the assay on LOX IMVI melanoma, 101%; in the assay on SK-MEL-28 melanoma it was 111%.

Source of the values: PubChem BioAssay (NCI).
